Results reported in PubChem BioAssay (Tox21).
Records with an inconclusive call do not appear. The source made the active and inactive calls. Unless noted, calls follow the shape of the dose curve; as a rule, active = well fitted curve in the direction sought with a large enough effect in the repeat runs; inconclusive = weak or mixed curves; inactive = no such curve, though single readings can be large; an effect the other way counts as inactive or inconclusive.

Experiments:
[1] = qHTS assay to identify small molecule agonists of the hypoxia (HIF-1) signaling pathway - cell viability counter screen (AID 1224844; calls by dose curve; also: nearly all actives have a fitted effect of over 50% in size)
Procedure, shortened: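 Tox21 10K compounds were added to HRE-bla ME-180 cells (0.5% dialyzed FBS) and incubated 17 hrs at 37C; ATP-based CellTiter-Glo luminescence then reported cell viability in the same wells.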

[2] = qHTS assay to identify small molecule agonists of H2AX (AID 1224845; active = well fitted activation curve with a large enough effect in the signal ratio in the repeat runs, not every such curve was filed as active; the % refers to the signal ratio)
Procedure, shortened: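 Wild-type CHO-K1 cells plated overnight, then exposed 3 hr at 37C to compounds at 15 concentrations (0.76% DMSO). Lysed, then HTRF anti-pH2AX(S139)-cryptate/anti-H2AX-d2 detection after 24 hr at room temperature; emissions 665 and 620 nm.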

[3] = qHTS assay to identify small molecule agonists of the hypoxia (HIF-1) signaling pathway (AID 1224846; active = well fitted activation curve with a large enough effect in the signal ratio in the repeat runs, not every such curve was filed as active; the % refers to the signal ratio)
Procedure, shortened: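 Steps: seed ME-180 HRE-bla cells (2,000/well, 0.5% dialyzed FBS); incubate 5 hrs at 37C; pin-transfer compounds or DMSO; incubate 17 hrs; add LiveBLAzer B/G substrate CCF4-AM; measure reporter activation by FRET.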

[4] = qHTS assay to identify small molecule agonists of H2AX - cell viability counter screen (AID 1224847; calls by dose curve; also: top concentration of the series differs between compounds; nearly all actives have a fitted effect of over 30% in size)
Procedure, shortened: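 Quantitative HTS viability measurement: CHO-K1 wild-type cells in serum (10% FBS) medium, short 3 hr drug exposure at 37C with 0.76% DMSO, CellTiter-Glo luminescent detection.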

[5] = qHTS RealTime-Glo MT Cell Viability Assay in HepG2 cells - 24 hour (AID 1224867); also: nearly all actives have a fitted effect of over 50% in size
Procedure, shortened: (§1)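 HepG2 cells were seeded at 600 cells/well together with NanoLuc luciferase and a cell-permeant prosubstrate, preincubated 5 h at 37 C/5% CO2, then pin-dosed with compounds in DMSO. Nonlytic luminescence from viable cells was read at each time point.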

[6] = qHTS RealTime-Glo MT Cell Viability Assay in HEK293 cells - 32 hour (AID 1224868); also: top concentration of the series differs between compounds; nearly all actives have a fitted effect of over 50% in size
Procedure, shortened: (§2)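 HEK293 cells were seeded at 600 cells/well together with NanoLuc luciferase and cell-permeant prosubstrate, preincubated 5 h at 37 C/5% CO2, then given compound in DMSO by pintool. Luminescence from viable-cell prosubstrate reduction was read repeatedly over 40 h.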

[7] = A CellTox Green Cytotoxicity Assay to monitor cytotoxicity in HEK293 cells - 0 hour (AID 1224869); also: nearly all actives have a fitted effect of over 50% in size
Procedure, shortened: (§3)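 Cytotoxicity was tracked continuously in HEK293 cells by a DNA-binding dye excluded from viable cells. Compounds were transferred in DMSO 5 h after seeding; fluorescence was recorded at intervals up to 40 h.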

[8] = qHTS RealTime-Glo MT Cell Viability Assay in HepG2 cells - 40 hour (AID 1224870); also: nearly all actives have a fitted effect of over 50% in size
Procedure, shortened: (§4)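 HepG2 cells mixed with RealTime-Glo MT reagents (NanoLuc plus cell-permeant prosubstrate) were seeded at 600 cells/well, incubated 5 h at 37 C/5% CO2, then pinned with compounds in DMSO; nonlytic luminescence tracked viability during 40 h treatment.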

[9] = A CellTox Green Cytotoxicity Assay to monitor cytotoxicity in HEK293 cells - 40 hour (AID 1224871); also: nearly all actives have a fitted effect of over 45% in size
Procedure, shortened: as §3

[10] = qHTS RealTime-Glo MT Cell Viability Assay in HEK293 cells - 16 hour (AID 1224872)
Procedure, shortened: as §2

[11] = qHTS RealTime-Glo MT Cell Viability Assay in HepG2 cells - 8 hour (AID 1224873); also: nearly all actives have a fitted effect of over 55% in size
Procedure, shortened: as §4

[12] = qHTS RealTime-Glo MT Cell Viability Assay in HEK293 cells - 40 hour (AID 1224874); settings: RealTime-Glo luminescence; max response: hits give low values; also: nearly all actives have a fitted effect of over 50% in size
Procedure, shortened: (§5)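 Nonlytic bioluminescent viability monitoring. HEK293 at 600 cells/well with reagent; 5 h settle; compound transfer by pintool; plates held at 37 C and read at set time points.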

[13] = A CellTox Green Cytotoxicity Assay to monitor cytotoxicity in HEK293 cells - 24 hour (AID 1224875); also: series mostly up to about 77 µM; nearly all actives have a fitted effect of over 45% in size
Procedure, shortened: as §3

[14] = A CellTox Green Cytotoxicity Assay to monitor cytotoxicity in HepG2 cells - 16 hour (AID 1224876); also: nearly all actives have a fitted effect of over 45% in size
Procedure, shortened: (§6)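 Real-time, homogeneous cytotoxicity readout: dead-cell DNA staining by CellTox Green in HepG2 monolayers, fluorescence measured at timed intervals up to 40 h of continuous compound exposure.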

[15] = A CellTox Green Cytotoxicity Assay to monitor cytotoxicity in HepG2 cells - 24 hour (AID 1224878); also: nearly all actives have a fitted effect of over 45% in size
Procedure, shortened: as §6

[16] = A CellTox Green Cytotoxicity Assay to monitor cytotoxicity in HepG2 cells - 40 hour (AID 1224879); also: nearly all actives have a fitted effect of over 40% in size
Procedure, shortened: as §6

[17] = qHTS RealTime-Glo MT Cell Viability Assay in HEK293 cells - 0 hour (AID 1224880)
Procedure, shortened: as §5

[18] = qHTS RealTime-Glo MT Cell Viability Assay in HepG2 cells - 32 hour (AID 1224877); also: nearly all actives have a fitted effect of over 55% in size
Procedure, shortened: as §1
% is scaled to controls: 0 for no effect and ±100 for the full control effect.

Cc1ccccc1S(=O)(=O)O
inactive: Potency [1] | Potency [2] | Potency [3] | Potency [4] | Potency [5] | Potency [6] | Potency [7] | Potency [8] | Potency [9] | Potency [10] | Potency [11] | max response [12] 3.84% | Potency [13] | Potency [14] | Potency [15] | Potency [16] | Potency [17]

CC1OC(=O)C(C)OC1=O (stereo not given)
inactive: Potency [1] | Potency [2] | Potency [3] | Potency [4] | Potency [5] | Potency [6] | Potency [7] | Potency [9] | Potency [10] | Potency [11] | max response [12] -4.59% | Potency [13] | Potency [14] | Potency [18] | Potency [15] | Potency [16] | Potency [17]

CC1=CC[C@H](C(C)C)C=C1
inactive: Potency [1] | Potency [2] | Potency [3] | Potency [4] | Potency [5] | Potency [6] | Potency [7] | Potency [8] | Potency [9] | Potency [10] | Potency [11] | max response [12] -3.46% | Potency [13] | Potency [14] | Potency [18] | Potency [15] | Potency [16] | Potency [17]

O=C(O)C(S)C(S)C(=O)O (stereo not given)
inactive: Potency [1] | Potency [2] | Potency [3] | Potency [4] | Potency [5] | Potency [6] | Potency [7] | Potency [8] | Potency [9] | Potency [10] | Potency [11] | max response [12] 3.09% | Potency [13] | Potency [14] | Potency [18] | Potency [15] | Potency [16] | Potency [17]

CCCCO
inactive: Potency [1] | Potency [2] | Potency [3] | Potency [4] | Potency [5] | Potency [6] | Potency [7] | Potency [9] | Potency [10] | max response [12] 1.62% | Potency [13] | Potency [18] | Potency [15] | Potency [16] | Potency [17]

CCCCCCCCO[C@@H]1O[C@H](CO)[C@@H](O)[C@H](O)[C@H]1O
inactive: Potency [1] | Potency [2] | Potency [3] | Potency [4] | Potency [5] | Potency [6] | Potency [7] | Potency [8] | Potency [9] | Potency [10] | Potency [11] | max response [12] 4.48% | Potency [13] | Potency [14] | Potency [18] | Potency [15] | Potency [16] | Potency [17]

CN(C)CCN(Cc1ccsc1)c1ccccn1
inactive: Potency [1] | Potency [2] | Potency [3] | Potency [4] | Potency [5] | Potency [6] | Potency [7] | Potency [8] | Potency [9] | Potency [10] | Potency [11] | max response [12] 1.6% | Potency [13] | Potency [14] | Potency [18] | Potency [15] | Potency [16] | Potency [17]

CC(C)(COC(=O)c1ccccc1)COC(=O)c1ccccc1
inactive: Potency [1] | Potency [2] | Potency [3] | Potency [4] | Potency [5] | Potency [6] | Potency [7] | Potency [9] | max response [12] -28.7% | Potency [13] | Potency [18] | Potency [15] | Potency [16] | Potency [17]

NCc1ccccc1Sc1ccccc1CO
inactive: Potency [1] | Potency [2] | Potency [3] | Potency [4] | Potency [5] | Potency [6] | Potency [7] | Potency [8] | Potency [9] | Potency [10] | Potency [11] | max response [12] -17% | Potency [13] | Potency [14] | Potency [18] | Potency [15] | Potency [16] | Potency [17]

CCCCCCCCCCCC(=O)OC[C@@H](O)[C@H]1OC[C@H](OCCO)[C@H]1OCCO
inactive: Potency [1] | Potency [2] | Potency [3] | Potency [4] | Potency [5] | Potency [6] | Potency [7] | Potency [8] | Potency [9] | Potency [10] | max response [12] -0.559% | Potency [13] | Potency [14] | Potency [15] | Potency [16] | Potency [17]

CNC(=O)CN(CCN(CCN(CC(=O)[O-])CC(=O)NC)CC(=O)[O-])CC(=O)[O-].O.[Gd+3]
inactive: Potency [1] | Potency [2] | Potency [3] | Potency [4] | Potency [5] | Potency [6] | Potency [7] | Potency [8] | Potency [9] | Potency [10] | Potency [11] | max response [12] 2.96% | Potency [13] | Potency [18] | Potency [15] | Potency [16] | Potency [17]

CC/C=C\CCOC(=O)CC
inactive: Potency [1] | Potency [2] | Potency [3] | Potency [4] | Potency [5] | Potency [6] | Potency [7] | Potency [8] | Potency [9] | Potency [10] | Potency [11] | max response [12] 0.388% | Potency [13] | Potency [14] | Potency [18] | Potency [15] | Potency [16] | Potency [17]

CCOC(=O)c1cccnc1
inactive: Potency [1] | Potency [2] | Potency [3] | Potency [4] | Potency [5] | Potency [6] | Potency [8] | Potency [9] | Potency [10] | Potency [11] | max response [12] 1.88% | Potency [13] | Potency [14] | Potency [18] | Potency [15] | Potency [16] | Potency [17]

COc1ccc2cccc(CCNC(C)=O)c2c1
inactive: Potency [1] | Potency [2] | Potency [3] | Potency [4] | Potency [5] | Potency [6] | Potency [7] | Potency [8] | Potency [9] | Potency [10] | max response [12] -8.88% | Potency [13] | Potency [18] | Potency [17]
